Data from PubChem BioAssay AID431 (Sanford-Burnham Center for Chemical Genomics, 2006).
In all, about 63,000 compounds went through this assay and about 1,100 (1.7%) were called active. This is one part of a sample in which actives are shown more often than they occur. Results with a measured potency or affinity are listed apart. A number with no mark means an inactive call.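 The calls were made as follows: active = compounds whose percent cytotoxicity in the single-dose primary screen, scaled between solvent and toxic-drug controls, exceeds 50; inactive = the rest.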

Assay: cytotoxicity in KRAS-transformed pancreatic duct cells, primary screen, cell-based, fluorescence, HTS (AID 431);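 also: 0% = DMSO solvent wells and 100% = doxorubicin-treated wells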
Conditions: HPDE-C7K KRASV12 cells, Alamar Blue viability, 48 h; at 10 µM; active compounds read high

SMILES | cytotoxicity
Clc1ccc2nc(N3CCCCC3)sc2c1 | -11.1%
COc1ccccc1CC(=O)N1CCN(c2cccc(C(F)(F)F)c2)CC1 | -1.7%
CCOc1ccc(C(C)(N)C(=O)O)cc1 (stereo not drawn) | 5.7%
O=C(CN1C(=O)C2C3C=CC(C3)C2C1=O)N1CC(=O)N(CCc2ccccc2)C(=O)C1 (stereo not drawn) | -4.4%
COc1cc(C)c(CNc2ccc(OC)c(OC)c2)cc1C | 21.6%
Cc1nn(-c2ccccc2)c2nc(N)c(C#N)c(-c3ccc(F)cc3)c12 | 10.8%
CN1/C(=C\P(=O)(N(C)C)N(C)C)C(C)(C)c2ccccc21 | -1.6%
COc1ccc(-c2cc(-c3cc(F)ccc3O)[nH]n2)cc1OC | 8.8%
CNC(=O)C1C2C=CC3(O2)C1C(=O)N(C1CC1)C3C(=O)NCc1ccc(OC)cc1 (stereo not drawn) | 3.6%
COc1ccc(CNC(=O)C(C#N)c2nc3ccccc3nc2N2CCCC2)cc1 (stereo not drawn) | -9.7%
Cc1cc(OCCOCCN(C)CCO)cc(C)c1Cl | 16.8%
Cc1cccc(NC(=O)c2cnc3sccn3c2=O)c1C | 0.5%
CCOC(=O)Cc1nnc2c(Nc3ccccc3F)nc3nonc3n12 | 53.8% (active)
O=S(=O)(c1ccc(Oc2ccc(S(=O)(=O)N3CCOCC3)cc2)cc1)N1CCOCC1 | -9%
COc1ccc(N(C(=O)c2cccc(OC)c2OC)C2C=CS(=O)(=O)C2)cc1 (stereo not drawn) | -2.9%
CC1CCc2nc(NC(=O)CN3CCN(Cc4ccc5c(c4)OCO5)CC3)sc2C1 (stereo not drawn) | 56.9% (active)
Cc1cccc(OCCCN2CCCCCC2)c1 | 18.4%

SMILES | cytotoxicity
COc1ccc2c(c1)CCc1c(C(=O)NCc3ccc(F)cc3)noc1-2 | 1.6%
O=C1c2ccccc2S(=O)(=O)N1Cc1nc2ccccc2s1 | 3.2%
C=CCNc1nc(-c2sc(NC(=O)CC)nc2C)cs1 | 31.5%
CN(C)/C=C1\C(=O)c2ccc(N(C)C)nc2CC1c1ccccc1 (stereo not drawn) | 59.9% (active)
COc1ccc2c(c1OC)C(=O)N1c3ccccc3C(=O)N(c3ccccc3)C21 (stereo not drawn) | 38.7%
Cn1c(-c2ccc3c(c2)OCO3)cnc1NCc1ccc(Cl)cc1 | 62.3% (active)
Cc1ccccc1-c1nnc(-c2ccc(Br)cc2)o1 | 0.4%
O=C(Cn1cccc1)Nc1ccc(F)cc1F | 1%
COc1ccc2c(c1)C(=O)CC(c1ccccc1F)O2 (stereo not drawn) | 7.5%
O=C(NCc1cccc(F)c1)c1noc2c1CCCC2 | -1.2%
c1ccc(-c2nnc3sc(-c4csc5c4CCCC5)nn23)cc1 | 71.6% (active)
O=C(COn1nnc2ccc(Cl)cc21)NCc1ccccc1 | 3.7%
Cn1cc(/C=N/n2cnc3scc(-c4ccc(Cl)cc4)c3c2=O)c2ccccc21 | 77.5% (active)
COCc1cc(=O)[nH]c(Nc2nc3ccccc3o2)n1 | 28.8%
CCOC(=O)c1[nH]c(C)c(C(=O)Nc2cc(Cl)ccc2C)c1C | 55% (active)
O=C(Cn1cc2c(n1)CCCCC2)N1CCCCC1 | 5.5%
